# Assay results reported in PubChem BioAssay AID652025 (National Center for Advancing Translational Sciences (NCATS), 2013).
# Values joined by “and” are separate entries in the source; they are usually repeats but may differ in a detail not shown here. Equal entries are not always repeated. Screen size: about 360,000 compounds; about 240 (0.067%) were called active. What follows is part of a selection rich in actives, with near analogues and random picks from the rest. Unmarked numbers belong to inactive results. No stated cut-off is given here; in the data, active means activation above about 50%; inconclusive means mostly about 30% to 49%; inactive means weaker than that.
# Assay: qHTS of IL-2 Activators; further: 0% is about no effect
# Conditions: IL-2 activation reporter assay, cell-based qHTS; hits give high values; in transgenic mouse T cells; stimulated with anti-CD3/CD4/CD28 beads
# Source text: The adaptive immune response against any infectious agent begins with the activation of an antigen specific T cell. This relatively rare and inert ("naive") T cell undergoes a massive proliferative expansion and differentiation process to generate sufficient number of potent pathogen-specific effector T cells. The effector T cells fight the infection by making cytokines and helping other cells to become fully armed as well. If any naive T cell has antigen receptors (TCRs) that can be activated by self peptides, then a variety of regulatory mechanisms kick in to prevent this cell from performing to its full potential. These processes collectively constitute the phenomenon of immunological tolerance and their failure leads to autoimmunity. One arm of tolerance involves generation of biochemical negative feedback downstream of the TCR (tuning). This is especially relevant to self antigens present in the body over long periods of time (chronic), which form the bulk of our proteome. The negative feedback serves to tune the TCR signaling, such that the ambient antigenic stimulation is nullified intracellularly. Unfortunately, this critical machinery serves as a target for chronic viral, bacterial and parasitic infections (as well as tumors), which can evade a robust immune response, simply by allowing T cells to tune down their signaling to pathogen or malignancy derived antigens. As such, disrupting the tuning in such cases would allow the tolerant T cell to function again and deliver a robust effector response.
# If a therapeutic can restore responsiveness to the tuned down T cell, even for a short time, they could combat the pathogen without any additional immunization. To that end, we have developed a sensitive HTS T cell based assay based on IL-2. This assay will be screened against the Molecular Libraries Small Molecule Repository (MLSMR) to find small molecules that could elicit this response.
# NIH Chemical Genomics Center [NCGC]
# NIH Molecular Libraries Probe Centers Network [MLPCN]
# Assay Submitter (PI): Ron Schwartz, NIAID
# 4 microL (750 cells/well) of unstimulated transgenic mouse T cells (columns 1-3,5-48) are dispensed into Aurora LoBase, black clear-bottom 1536-well assay plates; column 4 receives an identical concentration of transgenic memory T cells as a non-tolerant control. Compounds are then transferred via Kalypsys pin tool equipped with 1536-pin array (10 nL slotted pins, V&P Scientific, San Diego, CA). Following addition of compound and a 60 minute incubation, 1 microL of bead stimulation solution ((0.04 micron Fluospheres (Life technologies, CA) coated with 10ug/ml each anti-CD3 and anti-CD4 (clones 2C11 and GK1.5, BD Biosciences, CA) and mixed with 1ug/ml anti-CD28 (clone PV-1, BD biosciences, CA)). columns 2-48) is added to stimulate the IL-2 response pathway; media is instead added to column 1 as an unstimulated control, while PMA/ionomycin (Sigma Aldrich, MO) is added to column 3 as a control for IL-2 tolerance bypass. The plates are then incubated at 37 degrees C for 18 hours. EGFP and DsRed signal are then detected using an Acumen eX3 Explorer fluorescent plate cytometer. All cells are dispensed in cell media containing EHAA (Quality Biologicals, MD), RPMI (Quality Biologicals, MD), Glutamine (Life Technologies, CA), Penicillin/Streptomycin (Quality Biologicals, MD), 2-ME (Sigma Aldrich, MO) and 10% FBS (Gemini Bioproducts, CA) .
row,Compound,activation
1,OCCCC1CCCCN1Cc1nc(Cc2ccccc2Cl)no1 (centres undefined),1.46%
2,COc1ccc(N2CCN(C(=O)CCSCc3ccccc3F)CC2)cc1,1.14%
3,CCC(C)Sc1nc2c(cnn2-c2ccc(F)cc2)c(=O)[nH]1 (centres undefined),-4.9%
4,COCCN(C(=O)CCC(=O)Nc1nccs1)C(C(=O)NCCC(C)C)c1ccc(F)cc1 (centres undefined),-1.07%
5,CC1(C)O[C@@H]2[C@H](O1)[C@@H](COS(=O)(=O)O)O[C@H]2n1cnc2c(=O)[nH]cnc21,-0.104%
6,CCOc1ccc(NC(=O)CN(C)CC(=O)Nc2cccc(Cl)c2C)cc1OCC,-1.33%
7,O=C(CS(=O)(=O)c1ccc(C(F)(F)F)cn1)NNC(=O)c1ccccc1,0.398%
8,COc1ccc(S(=O)(=O)Nc2cccc3c2O[C@H](CN(C)S(=O)(=O)c2ccc(OC)cc2)[C@@H](C)CN([C@H](C)CO)C3=O)cc1,-0.577%
9,Cc1ccc(NC(=O)CSc2nc(=O)n(CCN(C)C)c3c2CCCC3)c(C)c1,0.222%
10,CCC[C@H]1CCCC/C=C\CCCC(=O)OCCN1C(=O)OC(C)(C)C,-3.09%
11,CCCCN=C1C([N+](=O)[O-])=CC=C2C1=NC1(CCCCC1)N2O,-0.493%
12,NC(=O)COC(=O)c1ccc2c(c1)C(=O)N(Cc1ccco1)C2=O,-0.0741%
13,Cc1ccc(OCCNC(=O)CN2C(=O)NC3(CCCC3)C2=O)cc1,-0.135%
14,CCN(CC)c1ccc(NC(=O)C2CCC(CNc3c(N4CCCC4)c(=O)c3=O)CC2)c(C)c1 (centres undefined),-0.247%
15,CCC(C)NC(=O)/C=C/c1ccc(S(=O)(=O)NCc2ccco2)cc1 (centres undefined),-0.382%
16,CCOCCCN(C)C1CCN(C(=O)c2oc3ccccc3c2NC(=O)Cc2cccc([N+](=O)[O-])c2)CC1,-1.43%
17,CN1CCN(c2ccc(CNS(=O)(=O)c3cccc(F)c3)cc2)CC1,-0.358%
18,COc1ccccc1N(C(=O)Cn1nnc2ccccc21)C(C(=O)NCc1ccco1)c1ccc(C)o1 (centres undefined),-0.406%
19,Cc1ccc(C(CC(=O)O)NC(=O)c2ccc(S(=O)(=O)N3CCCC3)cc2)cc1 (centres undefined),0.29%
20,COc1cccc2oc(CCc3ccccc3)cc(=O)c12,2.76%
21,COc1ccc(COC[C@H](CC(C)C)N2CCN(C(=O)c3cccc(C(F)(F)F)c3)CCC2=O)cc1,-1.15%
22,O=C(O)CCCCOn1ccnc1,1.09%
23,CCOC(=O)c1cn[nH]c1NC(=S)Nc1ccccc1,-3.84%

row,Compound,activation
1,C=CCOC(=O)C1=C[C@H](c2ccc(Br)cc2)C[C@H](OCCCCO)O1,0.356%
2,Cc1ccc(-c2c[n+](=O)c3c(n2[O-])CCC3)cc1,1.34%
3,CC(=O)N1CC[n+]2c(-c3ccc([N+](=O)[O-])cc3)csc21,-2.73%
4,CN(c1ccccc1)c1nc(N)c([N+](=O)[O-])c(NCc2ccco2)n1,2.01%
5,Cc1c(C(=O)NC(=S)NCc2cccnc2)oc2ccccc12,-3.54%
6,CC(=O)c1c(C)[nH]c(C(=O)Nc2cc(S(=O)(=O)N(C)C)ccc2C)c1C,0.322%
7,Cc1ccc(S(=O)(=O)CC(=O)Nc2sc(C)c(C)c2C(N)=O)cc1,0.0351%
8,Cc1ccc(N(Cc2cc(=O)[nH]c3ccccc23)C(=O)CCl)cc1,-4.77%
9,CN1CCN(c2ccc3c(c2)OC[C@H](Cc2ccccc2)NS3(=O)=O)CC1,1.2%
10,CCO[C@H]1OC(C(=O)N2CCOCC2)=C[C@@H](c2ccc3c(c2)OCO3)[C@@H]1CCCO,-0.126%
11,Cc1ccc(CNC(=O)CSc2nnc3c(n2)[nH]c2ccc(F)cc23)cc1,-0.754%
12,CC1(C(=O)NCc2ccc(F)c(F)c2)Cc2c(-c3ccc4c(c3)OCO4)ccnc2O1 (centres undefined),0.821%
13,CC(=O)Nc1ccc(CN2CCN(Cc3ccc(F)c(F)c3)C(CCO)C2)cc1 (centres undefined),-0.804%
14,COC(=O)C1=C(N)Oc2c(oc(CO)cc2=O)C1c1c(F)cccc1Cl (centres undefined),1.1%
15,CC(=O)CC[C@@H](C)O[C@@H]1OC(C)[C@H](O)CC1O (some centres undefined),0.121%
16,O=C(NNc1ccccc1Cl)C(O)(c1cccc(C(F)(F)F)c1)c1cccc(C(F)(F)F)c1,-0.487%
17,Cc1ccc(CNC(=O)Cn2cnc3c(NCc4ccccc4)ncnc32)o1,-0.27%
18,COc1ccccc1N(CC(=O)Nc1ccccc1C(=O)N1CCCC1)S(C)(=O)=O,-1.54%
19,O=C(CSc1nc(Nc2ccccc2)nc(N2CCOCC2)n1)Nc1cc(Cl)ccc1O,-3.68%
20,O=S(=O)(Nc1nccs1)c1ccc2c(c1)OCCO2,-0.72%
21,CCCc1nc(SCC(=O)Nc2ccc(S(=O)(=O)N(C)C)cc2)c2ccccc2n1,-0.583%
22,Cc1ccc(-n2c(C)nnc2SCC(=O)NC2CC2)cc1,-1.22%
23,CC1=C(C(=O)OC2CCCCC2)C(c2ccccc2F)NC(=O)N1 (centres undefined),-8.28%

row,Compound,activation
1,C[C@]12C=CC(=O)C=C1CC[C@@H]1[C@@H]2C(=O)C[C@@]2(C)[C@H]1CC[C@]2(O)C(=O)CO,0.342% and -0.368%
2,CCCn1c(=O)c2[nH]c(C3CCCC3)nc2n(CCC)c1=O,-0.643%
3,COC(=O)c1cc2c(ccn2C)n1C,-0.203%
4,Cc1ccc(C)c(NS(=O)(=O)c2cc(Br)cnc2N)c1,-0.259%
5,CCn1nc(C)c(CN2CCN(Cc3ccc(OC)c(C)c3C)C(CCO)C2)c1C (centres undefined),-3.09%
6,Cc1cccc(NC(=S)N2CCCC(c3nc4ccccc4[nH]3)C2)c1 (centres undefined),-0.267%
7,O=C(O)C1CCCCC1C(=O)Nc1ccc(Cl)cc1 (centres undefined),-0.998%
8,CC1CN(C(=S)Nc2cccc(F)c2)CC(C)O1 (centres undefined),0.508%
9,COC(C[C@@H]1O[C@@H]1C(=O)[C@@H](C)OCc1ccccc1)OC,0.368%
10,Cc1cc(NC(=O)c2cc(-c3cccs3)on2)nn1Cc1ccc(Cl)cc1,0.242%
11,O=C(Nc1ccc(Br)cc1)C1CCC(=O)N1Cc1ccccc1Cl (centres undefined),-1.19%
12,CCNc1c(NS(=O)(=O)c2ccc(C3CCCCC3)cc2)c(=O)oc2ccccc12,-0.121%
13,Cc1ccccc1OC(=O)Cn1c(C(F)(F)F)nc2ccccc21,0.516%
14,Cc1cc(C)cc(N(CC(=O)N2CC=C(c3ccccc3)CC2)S(=O)(=O)c2c(C)noc2C)c1,-2%
15,CCOC(=O)N1CCC(N2Cc3cccc(C(=O)Nc4ccc(S(=O)(=O)N(CC)CC)cc4)c3C2=O)CC1,-2.11%
16,O=c1nc(NO)ccn1C1CCCO1 (centres undefined),-4.07%
17,COc1ccccc1CNC(=O)C1CCCN(S(=O)(=O)c2cccc3cccnc23)C1 (centres undefined),-1.32%
18,CSCC[C@H](NC(=O)N1CCn2c1nc1ccccc12)C(=O)NCc1ccc2c(c1)OCO2,-1.15%
19,COc1ccc(CCNC(=O)c2ccc(NC(=O)CC3SC(N4CCCCC4)=NC3=O)cc2)cc1OC (centres undefined),1.44%
20,O=C(CCS(=O)(=O)c1ccc2c(c1)NC(=O)CS2)NCc1ccccc1Cl,-0.54%
21,CCCNC(=O)C1(C)CCN(Cc2csc(-c3ccc(Cl)cc3)n2)C1 (centres undefined),-0.168%
22,Cc1cccc(NC(=O)CSc2nc3c(c(=O)[nH]2)CCC3)c1C,-0.45%
23,NC(=O)COc1ccc(C23CC4CC(CC(C4)C2)C3)cc1,-3.06%

row,Compound,activation
1,COc1cccc(C(NC(C)=O)c2nc(-c3ccccc3OC)cs2)c1 (centres undefined),0.438%
2,CCOc1ccccc1NC(=O)C12CC3CC(C1)CC(c1ccc(C)cc1)(C3)C2,-4.57%
3,Cc1nn(CCOc2ccc(Br)cc2)c(C)c1[N+](=O)[O-],-2.36%
4,CN1CCC(N(C)S(=O)(=O)c2ccc(NC(=O)c3cccc(C#N)c3)cc2)CC1,0.319%
5,CCCc1cc(=O)[nH]c(SCc2cc(=O)oc3c(C)c(C)ccc23)n1,-0.327%
6,COc1ccc2nc(Nc3nc(-c4cc5ccccc5oc4=O)cs3)sc2c1,57.4% (active)
7,O=C(Cc1nc2ccccc2[nH]c1=O)c1ccc(Cl)cc1,60.1% (active)
8,COc1ccc(N(CC(=O)NC2CCCC2)C(=O)CS(=O)CC(=O)Nc2ccc3c(c2)OCO3)cc1 (centres undefined),-2.57%
9,CCOc1ccc(Nc2nc(Cc3nnc(SCC(=O)c4ccc(C)cc4)o3)cs2)cc1,-0.186%
10,O=c1c(-c2ccc(Cl)cc2)[n+]([O-])c2ccccc2n1OCc1nc2ccccc2[nH]1,-0.455%
11,CC1=C(C(=O)N2CCOCC2)CC(CC(=O)NCCN2CCOCC2)C(=O)N1CCC1=CCCCC1 (centres undefined),2.16%
12,CCOC(=O)N1CCN(C(=O)c2ccccc2SCC(=O)NCC2CCCCC2)CC1,-1.16%
13,Cc1cc([N+](=O)[O-])nn1CCCC(=O)Nc1cccnc1Cl,-0.291%
14,CC(C)(C)OC(=O)Nc1ccc([C@@H](NC(=O)OC(C)(C)C)C(=O)OC(C)(C)C)cc1,1.22%
15,Cc1cc(C)cc(C(=O)NC(CC(N)=O)c2ccc(N3CCC(N4CCCCC4)CC3)c([N+](=O)[O-])c2)c1 (centres undefined),-0.417%
16,CN1CCN(S(=O)(=O)c2ccc(N3CCN(S(=O)(=O)c4cccs4)CC3)nc2)CC1,0.642%
17,Cn1cccc1Cc1nnc(SCC(=O)NCCc2ccccc2)n1-c1ccc(F)cc1,-0.845%
18,O=S(=O)(NCc1ccccc1Br)c1ccccc1Br,0.131%
19,O=C(NCCCNC(=O)NC1CCCCC1)NC1CCCCC1,2.89%
20,Cc1cccc2[nH]c(CN(C)C(=O)C3CCC(=O)N(CCc4ccccc4)C3)nc12 (centres undefined),-4.62%
